The record followed here is PubChem BioAssay (EPA / NIEHS).

Calls of active or inactive are those of the source. The calls were made as follows: active = hit-call score of the fitted dose curve at least 0.9, where 1 is the maximum; inactive = score below 0.9.

Experiment [1] addresses Bile acid receptor (Homo sapiens) (UniProt Q96RI1). Put plainly: ATG_IR1_CIS: Attagene CIS-FACTORIAL HepG2 Assay for human Nuclear Receptor Subfamily 1 Group H Member 4 (NR1H4), IR1 submotif (AID 2282946). The settings on record: IR1 reporter transcription, actives raise or lower the signal. A digest of the protocol:
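HepG2 cells transiently transfected with multiplexed cis-element reporter units read endogenous transcription factor activity. After 24 h compound exposure, reporter mRNA was quantified by RT-PCR, fluorescent labelling, HpaI digestion and capillary electrophoresis; bidirectional fitting versus DMSO baseline.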

Experiment [2] is described as follows: ATG_GRE_CIS: Attagene CIS-FACTORIAL HepG2 Assay for human Glucocorticoid Response Elements (GRE) (AID 2282947). Conditions: HepG2 GRE cis-reporter, Attagene multiplex mRNA; actives raise or lower the signal. A digest of the protocol: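 Reporter transcripts read by RT-PCR with capillary electrophoresis fluorescence after a 24 h chemical exposure of HepG2 cells transiently transfected with multiple cis-element reporter units. Gain or loss fitted against DMSO.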

Experiment [3] can be described thus: ATG_ISRE_CIS: Attagene CIS-FACTORIAL HepG2 Assay for human Interferon Regulatory Factor 1 (IRF1) binding to an Interferon-Stimulated Response Element (ISRE) (AID 2282948). Conditions: HepG2 ISRE cis-reporter (Attagene), mRNA transcription readout; actives raise or lower the signal. The method in brief:
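Multiplexed mRNA reporter readout in human liver HepG2 cells: cis-element-driven reporters transfected, compound added for 24 h, transcripts amplified, fluorescently labelled and sized by capillary electrophoresis; curve fitting bidirectional against DMSO.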

Experiment [4] in a line: ATG_M_32_CIS: Attagene CIS-FACTORIAL HepG2 Assay for M32 Transcription Factor (Internal Marker) (AID 2282949).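 Also: background control marker of the multiplexed CIS panel rather than a real target.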 The settings on record: HepG2 Attagene cis-factorial M32 reporter, mRNA; actives raise or lower the signal. The method in brief:
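HepG2 human liver cells transiently transfected with cis-promoter-driven multiple reporter transcription units, dosed 24 h. Reporter mRNA quantified by RT-PCR, FAM-labelled primer extension, HpaI digest and capillary electrophoresis; bidirectional fit versus DMSO baseline.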

The nature of experiment [5]: ATG_M_06_CIS: Attagene CIS-FACTORIAL HepG2 Assay for M06 Transcription Factor (Internal Marker) (AID 2282950). Conditions: HepG2 Attagene CIS-FACTORIAL M06 internal marker reporter; actives raise or lower the signal. The method in brief: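 One of many multiplexed endpoints: HepG2 reporter mRNA after 24 h dosing, detected by RT-PCR and capillary electrophoresis fluorescence; gain or loss of signal analysed against DMSO.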

The target of experiment [6] is Hypoxia-inducible factor 1-alpha (Homo sapiens) (UniProt Q16665). Put plainly: ATG_HIF1a_CIS: Attagene CIS-FACTORIAL HepG2 Assay for human Hypoxia Inducible Factor 1 (HIF1A) (AID 2282951). The settings on record: HepG2 Attagene cis-factorial HIF1a reporter transcription; actives raise or lower the signal. A digest of the protocol: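 Cis-element reporter constructs were transiently transfected into HepG2 cells, which were treated for 24 h; reporter RNA was reverse-transcribed, amplified, labelled and resolved by capillary electrophoresis.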
Chain of Hypoxia-inducible factor 1-alpha (Homo sapiens) (Q16665 whole entry, looked up): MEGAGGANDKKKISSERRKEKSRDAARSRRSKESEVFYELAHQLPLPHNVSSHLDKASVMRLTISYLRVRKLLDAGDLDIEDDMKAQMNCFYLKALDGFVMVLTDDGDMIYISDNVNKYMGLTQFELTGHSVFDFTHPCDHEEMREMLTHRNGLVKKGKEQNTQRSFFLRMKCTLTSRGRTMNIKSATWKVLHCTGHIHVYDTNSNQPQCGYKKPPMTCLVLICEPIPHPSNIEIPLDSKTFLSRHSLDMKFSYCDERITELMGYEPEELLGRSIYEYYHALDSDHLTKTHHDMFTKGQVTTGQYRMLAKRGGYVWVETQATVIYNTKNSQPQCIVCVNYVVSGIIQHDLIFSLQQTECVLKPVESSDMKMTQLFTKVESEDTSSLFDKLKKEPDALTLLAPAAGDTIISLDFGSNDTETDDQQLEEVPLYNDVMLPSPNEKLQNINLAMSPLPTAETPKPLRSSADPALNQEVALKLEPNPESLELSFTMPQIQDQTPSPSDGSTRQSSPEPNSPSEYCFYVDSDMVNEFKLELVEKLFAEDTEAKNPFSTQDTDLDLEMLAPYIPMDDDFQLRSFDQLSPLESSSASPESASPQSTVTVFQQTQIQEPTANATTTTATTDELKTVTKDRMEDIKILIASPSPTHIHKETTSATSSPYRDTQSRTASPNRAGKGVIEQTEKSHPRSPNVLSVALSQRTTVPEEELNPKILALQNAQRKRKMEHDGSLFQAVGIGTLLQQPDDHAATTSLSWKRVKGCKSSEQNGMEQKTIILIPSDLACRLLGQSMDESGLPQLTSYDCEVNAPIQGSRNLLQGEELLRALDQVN

The target of experiment [7] is Hepatocyte nuclear factor 6 (Homo sapiens) (UniProt Q9UBC0). Put plainly: ATG_HNF6_CIS: Attagene CIS-FACTORIAL HepG2 Assay for human Hepatocyte Nuclear Factor 6 (HNF6) (AID 2282952). The settings on record: HepG2 Attagene cis-factorial HNF6 reporter transcription; actives raise or lower the signal. The method in brief:
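Endogenous factor activity read in transiently transfected HepG2 via promoter-regulated reporter transcripts. RNA harvested 24 h post-dosing, reverse-transcribed, PCR-amplified, FAM-labelled, HpaI-digested and resolved by capillary electrophoresis; fitted in both directions against DMSO.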

Experiment [8] has as its target Heat shock factor protein 1 (Homo sapiens) (UniProt Q00613). Put plainly: ATG_HSE_CIS: Attagene CIS-FACTORIAL HepG2 Assay for human Heat Shock Transcription Factor 1 (HSE) (AID 2282953). Conditions: HepG2 HSE cis-reporter, Attagene RNA transcription; actives raise or lower the signal. A digest of the protocol:
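Using HepG2 with transfected cis-driven reporter constructs, compound effects on endogenous factor activity are scored as reporter mRNA change at 24 h. Detection: RT-PCR, HpaI digestion, capillary electrophoresis; bidirectional fitting to DMSO.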

The nature of experiment [9]: ATG_MRE_CIS: Attagene CIS-FACTORIAL HepG2 Assay for human Metal Responsive Element (MRE) (AID 2282954). Conditions: HepG2 MRE cis-reporter transcription, Attagene multiplex; actives raise or lower the signal. A digest of the protocol: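 Endogenous MRE-dependent transcription read as reporter mRNA in transiently transfected human HepG2 cells at 24 h. RNA reverse-transcribed, PCR-amplified, labelled and resolved by capillary electrophoresis; gain or loss relative to DMSO.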

The target of experiment [10] is Paired box protein Pax-6 (Homo sapiens) (UniProt P26367). Put plainly: ATG_Pax6_CIS: Attagene CIS-FACTORIAL HepG2 Assay for human Paired Box 6 (PAX6) (AID 2282956). The settings on record: HepG2 CIS-FACTORIAL PAX6 reporter transcription, RNA readout; actives raise or lower the signal. The method in brief: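 Fluorescent RT-PCR products separated by capillary electrophoresis report PAX6-linked promoter mRNA in HepG2 cells 24 h post-dose. Curves fitted bidirectionally, DMSO as negative control.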
Chain of Paired box protein Pax-6 (Homo sapiens) (P26367 whole entry, looked up): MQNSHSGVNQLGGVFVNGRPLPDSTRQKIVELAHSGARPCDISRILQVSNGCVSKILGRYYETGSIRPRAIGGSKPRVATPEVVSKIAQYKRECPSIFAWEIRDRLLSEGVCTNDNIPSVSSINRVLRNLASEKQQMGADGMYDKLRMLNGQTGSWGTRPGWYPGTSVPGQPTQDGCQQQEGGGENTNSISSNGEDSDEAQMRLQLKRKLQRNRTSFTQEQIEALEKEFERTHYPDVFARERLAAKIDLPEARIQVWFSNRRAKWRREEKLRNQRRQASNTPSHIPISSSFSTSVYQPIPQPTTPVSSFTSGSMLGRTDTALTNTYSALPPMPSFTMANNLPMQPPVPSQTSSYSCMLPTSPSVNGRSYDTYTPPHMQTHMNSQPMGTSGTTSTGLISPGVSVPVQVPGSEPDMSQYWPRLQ

A short description of experiment [11]: ATG_PXRE_CIS: Attagene CIS-FACTORIAL HepG2 Assay for human Pregnane X Receptor Element (PXRE) (AID 2282957). Conditions: HepG2 Attagene CIS-FACTORIAL PXRE reporter, mRNA; actives raise or lower the signal. The method in brief:
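Reporter transcripts under endogenous PXR-responsive cis-regulation quantified from total RNA of transfected HepG2 cells 24 h post-dosing, via RT-PCR with fluorescent primer extension and capillary electrophoresis. Gain or loss of signal fitted against DMSO baseline.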

A short description of experiment [12]: ATG_PPRE_CIS: Attagene CIS-FACTORIAL HepG2 Assay for human Peroxisome Proliferator-activated Response Element (PPRE) (AID 2282958). Conditions: HepG2 PPRE cis-element reporter, Attagene transcription factor profiling; actives raise or lower the signal. The method in brief: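 DMSO served as negative control and baseline for bidirectional curve fitting. Signal came from PPRE-regulated reporter mRNA in HepG2 cells, measured 24 h post-dosing by RT-PCR, 6-FAM primer extension and capillary electrophoresis.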

Experiment [13] is described as follows: ATG_RORE_CIS: Attagene CIS-FACTORIAL HepG2 Assay for human RAR-related Orphan Receptor Element (RORE) (AID 2282959). The settings on record: HepG2 Attagene cis-factorial RORE reporter, mRNA; actives raise or lower the signal. The method in brief:
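Transfect HepG2 with MRTUs; treat 24 h; extract RNA; RT with oligo(dT); PCR with reporter-specific primers; 6-FAM primer extension; HpaI digest 2 h at 37 C; capillary electrophoresis. Fit vs DMSO, bidirectional.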

A short description of experiment [14]: ATG_Sox_CIS: Attagene CIS-FACTORIAL HepG2 Assay for human SRY-box transcription factor (SOX) (AID 2282960). The settings on record: HepG2 Attagene cis-factorial SOX reporter, mRNA; actives raise or lower the signal. A digest of the protocol:
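Fluorescence-labelled cDNA fragments from reporter transcripts, sized by CE, give the signal. Cells: HepG2, transiently transfected with cis-regulated reporter units. Exposure 24 h; DMSO negative control; bidirectional curve fitting.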

The target of experiment [15] is Transcription factor Sp1 (Homo sapiens) (UniProt P08047). Put plainly: ATG_Sp1_CIS: Attagene CIS-FACTORIAL HepG2 Assay for human Specificity Protein 1 (Sp1) (AID 2282961). The settings on record: HepG2 Sp1 cis-reporter transcription, actives raise or lower the signal. A digest of the protocol:
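Chemicals are dosed onto HepG2 cells transfected with multiple cis-promoter reporter constructs, and after 24 h reporter RNA is reverse-transcribed, PCR-amplified and resolved by capillary electrophoresis for fluorescence quantitation; activity is scored up or down against DMSO.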

Experiment [16] is described as follows: ATG_SREBP_CIS: Attagene CIS-FACTORIAL HepG2 Assay for human Sterol Regulatory Element Binding (SREBP) (AID 2282962). The settings on record: HepG2 Attagene cis-factorial SREBP reporter, mRNA; actives raise or lower the signal. A digest of the protocol:
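Endogenous factor activity is measured in HepG2 through multiplexed reporter units under cis-element control. Following a 24 h incubation, reporter transcripts are reverse-transcribed, PCR-amplified and sized by capillary electrophoresis; activity is fitted in both directions relative to DMSO.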

The target of experiment [17] is Signal transducer and activator of transcription 3 (Homo sapiens) (UniProt P40763). Put plainly: ATG_STAT3_CIS: Attagene CIS-FACTORIAL HepG2 Assay for human Signal Transducer and Activator of Transcription 3 (STAT3) (AID 2282963). Conditions: HepG2, Attagene cis-factorial STAT3 reporter transcription; actives raise or lower the signal. The method in brief:
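Readout is reporter transcript quantified by RT-PCR and capillary electrophoresis, with 6-FAM primer extension and HpaI digestion. Total RNA is taken 24 h after dosing transiently transfected HepG2 carrying cis-regulated reporter units. Bidirectional fit against DMSO.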

The nature of experiment [18]: ATG_TA_CIS: Attagene CIS-FACTORIAL HepG2 Assay for human TA Basal Promoter (AID 2282964). The settings on record: HepG2 Attagene CIS-factorial TA basal promoter reporter; actives raise or lower the signal. The method in brief:
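Transient MRTU transfection of HepG2 preceded 24 h compound exposure. Reporter mRNA levels were then read by RT-PCR with capillary electrophoresis, and this background-control endpoint was fitted bidirectionally to DMSO.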

Experiment [19] can be described thus: ATG_TCF_b_cat_CIS: Attagene CIS-FACTORIAL HepG2 Assay for human T-Cell-Factor with beta-catenin (TCF/b-cat) (AID 2282965). Conditions: HepG2 TCF/beta-catenin cis-reporter transcription, actives raise or lower the signal. The method in brief: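 Endogenous transcription factor activity is captured through cis-promoter reporter constructs transiently introduced into human HepG2 liver cells. Induced reporter mRNA is measured after 24 h and fitted bidirectionally relative to DMSO.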

Experiment [20] is described as follows: ATG_PBREM_CIS: Attagene CIS-FACTORIAL HepG2 Assay for human Phenobarbital-responsive Enhancer Module (PBREM) (AID 2282955). The settings on record: HepG2 PBREM cis-reporter, Attagene multiplexed transcription; actives raise or lower the signal. The method in brief:
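Multiplexed cis-reporter readout in human hepatoma HepG2 cells; PBREM-regulated transcript quantified after 24 h exposure by fluorescent RT-PCR fragment analysis. Signal changes up or down fitted relative to DMSO.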

Chain of Hepatocyte nuclear factor 6 (Homo sapiens) (Q9UBC0 whole entry, looked up): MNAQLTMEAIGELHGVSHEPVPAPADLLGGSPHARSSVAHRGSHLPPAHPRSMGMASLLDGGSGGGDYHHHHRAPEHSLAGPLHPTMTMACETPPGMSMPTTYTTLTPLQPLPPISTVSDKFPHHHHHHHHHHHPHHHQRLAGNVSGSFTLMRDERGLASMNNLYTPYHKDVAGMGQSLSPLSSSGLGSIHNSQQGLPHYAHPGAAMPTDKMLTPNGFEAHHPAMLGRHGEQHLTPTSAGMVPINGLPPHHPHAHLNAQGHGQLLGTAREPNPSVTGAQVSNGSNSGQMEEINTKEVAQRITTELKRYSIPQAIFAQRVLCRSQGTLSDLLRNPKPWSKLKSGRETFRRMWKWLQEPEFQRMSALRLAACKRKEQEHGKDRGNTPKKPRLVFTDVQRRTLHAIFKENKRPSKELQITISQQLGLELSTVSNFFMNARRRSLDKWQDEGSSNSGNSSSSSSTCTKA
Chain of Transcription factor Sp1 (Homo sapiens) (P08047 whole entry, looked up): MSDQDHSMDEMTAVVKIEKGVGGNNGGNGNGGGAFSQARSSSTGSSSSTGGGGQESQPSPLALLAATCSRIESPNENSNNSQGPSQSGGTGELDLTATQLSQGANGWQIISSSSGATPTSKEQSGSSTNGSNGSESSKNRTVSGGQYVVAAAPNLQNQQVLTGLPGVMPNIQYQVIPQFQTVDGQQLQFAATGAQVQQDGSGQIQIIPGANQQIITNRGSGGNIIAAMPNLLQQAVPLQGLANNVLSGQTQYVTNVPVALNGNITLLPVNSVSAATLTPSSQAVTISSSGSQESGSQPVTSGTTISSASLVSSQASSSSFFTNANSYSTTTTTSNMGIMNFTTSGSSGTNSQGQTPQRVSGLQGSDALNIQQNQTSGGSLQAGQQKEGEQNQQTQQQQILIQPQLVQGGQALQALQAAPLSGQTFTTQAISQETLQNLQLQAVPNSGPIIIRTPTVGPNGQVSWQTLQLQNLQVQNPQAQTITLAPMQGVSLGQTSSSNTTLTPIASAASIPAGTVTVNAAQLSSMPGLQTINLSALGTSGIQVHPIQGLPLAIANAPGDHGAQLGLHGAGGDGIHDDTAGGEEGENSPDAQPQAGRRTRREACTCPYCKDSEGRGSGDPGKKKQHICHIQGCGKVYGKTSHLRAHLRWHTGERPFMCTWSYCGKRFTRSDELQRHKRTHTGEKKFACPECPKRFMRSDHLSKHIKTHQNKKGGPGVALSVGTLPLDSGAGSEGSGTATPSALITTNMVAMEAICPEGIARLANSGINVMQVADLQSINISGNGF
Chain of Bile acid receptor (Homo sapiens) (Q96RI1 whole entry, looked up): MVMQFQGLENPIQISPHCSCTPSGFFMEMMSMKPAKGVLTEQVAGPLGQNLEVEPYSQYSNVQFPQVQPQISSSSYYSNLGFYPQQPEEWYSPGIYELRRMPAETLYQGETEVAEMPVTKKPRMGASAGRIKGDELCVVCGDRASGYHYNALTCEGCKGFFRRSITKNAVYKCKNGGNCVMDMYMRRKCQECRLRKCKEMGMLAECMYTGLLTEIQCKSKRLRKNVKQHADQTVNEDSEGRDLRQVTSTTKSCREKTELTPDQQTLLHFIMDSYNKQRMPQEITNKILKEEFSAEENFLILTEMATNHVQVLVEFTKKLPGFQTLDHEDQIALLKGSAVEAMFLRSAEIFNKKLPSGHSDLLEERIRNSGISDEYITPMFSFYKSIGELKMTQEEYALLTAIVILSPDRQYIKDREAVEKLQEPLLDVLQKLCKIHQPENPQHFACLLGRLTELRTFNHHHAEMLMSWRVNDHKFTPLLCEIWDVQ
Chain of Signal transducer and activator of transcription 3 (Homo sapiens) (P40763 whole entry, looked up): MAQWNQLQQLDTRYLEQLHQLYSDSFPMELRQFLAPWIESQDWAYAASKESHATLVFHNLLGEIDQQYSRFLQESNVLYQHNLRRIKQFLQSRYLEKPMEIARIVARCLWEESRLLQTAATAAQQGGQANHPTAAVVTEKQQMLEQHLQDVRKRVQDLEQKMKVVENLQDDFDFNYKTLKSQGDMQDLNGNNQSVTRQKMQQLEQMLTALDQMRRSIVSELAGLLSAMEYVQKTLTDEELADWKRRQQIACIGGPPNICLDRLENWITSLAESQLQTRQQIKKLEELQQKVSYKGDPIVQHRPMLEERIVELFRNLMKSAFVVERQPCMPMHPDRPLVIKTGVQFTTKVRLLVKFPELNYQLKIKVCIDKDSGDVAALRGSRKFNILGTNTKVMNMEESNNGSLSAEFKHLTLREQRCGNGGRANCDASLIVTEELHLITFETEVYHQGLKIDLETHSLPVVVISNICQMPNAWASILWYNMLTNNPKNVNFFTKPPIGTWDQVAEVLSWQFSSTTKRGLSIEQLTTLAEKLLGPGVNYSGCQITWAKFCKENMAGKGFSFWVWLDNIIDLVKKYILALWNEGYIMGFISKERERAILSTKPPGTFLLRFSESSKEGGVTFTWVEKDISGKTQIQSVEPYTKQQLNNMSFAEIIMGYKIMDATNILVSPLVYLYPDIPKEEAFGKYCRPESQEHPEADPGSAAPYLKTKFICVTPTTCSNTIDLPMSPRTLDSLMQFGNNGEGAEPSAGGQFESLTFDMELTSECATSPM
Chain of Heat shock factor protein 1 (Homo sapiens) (Q00613 whole entry, looked up): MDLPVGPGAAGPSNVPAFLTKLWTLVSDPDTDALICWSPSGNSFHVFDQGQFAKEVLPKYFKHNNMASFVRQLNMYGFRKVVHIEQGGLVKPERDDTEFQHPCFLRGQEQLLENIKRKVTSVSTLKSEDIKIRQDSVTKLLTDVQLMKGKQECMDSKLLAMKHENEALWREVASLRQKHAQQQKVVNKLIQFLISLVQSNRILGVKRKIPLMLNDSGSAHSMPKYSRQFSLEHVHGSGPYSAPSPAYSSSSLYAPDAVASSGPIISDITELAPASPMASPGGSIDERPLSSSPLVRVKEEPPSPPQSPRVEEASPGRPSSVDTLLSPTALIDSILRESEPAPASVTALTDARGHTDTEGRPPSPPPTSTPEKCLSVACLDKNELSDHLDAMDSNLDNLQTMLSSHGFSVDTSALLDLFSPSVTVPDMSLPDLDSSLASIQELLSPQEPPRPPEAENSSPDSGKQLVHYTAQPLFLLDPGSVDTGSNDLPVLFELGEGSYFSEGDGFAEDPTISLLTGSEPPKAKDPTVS

Usually AC50 stands for the concentration at which the activity in the assay is half-maximal. `CC(=O)Nc1ccc(C(=O)CCl)cc1`: the AC50 was 33.4 µM (active) in experiment [1]; 6.86 µM (active) in [3]; 16.1 µM (active) in experiment [9]; 9 µM (active) in experiment [10]; 8.57 µM (active) in experiment [14]; 8.32 µM (active) in experiment [15]. For the same compound, the AC50 in [16] is 8.67 µM (active). In addition, the outcome in experiment [2], in experiment [4], in experiment [5], in [6], in experiment [7] and in experiment [8] was inactive. Also, the call in experiment [11], in [12], in experiment [13], in [17], in experiment [18] and in [19] was inactive.

Regarding `Nc1ccc(Cl)c([N+](=O)[O-])c1`, the compound was called inactive in experiment [1], in experiment [2], in experiment [3], in experiment [4], in experiment [5] and in experiment [6]. Further, the result in experiment [7], in experiment [8], in experiment [9], in [10], in experiment [12] and in experiment [13] was inactive. Further, the result in experiment [14], in [15], in experiment [16], in experiment [17], in experiment [18] and in experiment [19] was inactive. Further, in experiment [11], the half-maximal activity concentration (AC50) is 37.6 µM (active).

As for `COC(=O)Nc1ccc(Cl)c(Cl)c1`, the call in experiment [1], in experiment [4], in experiment [5], in [6], in [7] and in experiment [8] was inactive. Further, the result in experiment [20], in [10], in experiment [12], in [13], in [14] and in experiment [15] was inactive. For the same compound, the compound was called inactive in experiment [16], in experiment [17] and in [18]. For the same compound, the half-maximal activity concentration (AC50) in [2] was 25.7 µM (active); in experiment [3], 30.7 µM (active); in experiment [9], 49.7 µM (active); in experiment [11], 100 µM (active); in experiment [19], 26.4 µM (active).
